Data as given in PubChem BioAssay (EPA / NIEHS).
Values joined by “and” are separate entries in the source; they are usually repeats but may differ in a detail not shown here. Identical values can stand only once. Records with an inconclusive call do not appear. Where a structure was tested more than once in an assay, its records may differ in their call. Active and inactive are the calls of the source. Rule for the calls, unless noted: active = hit-call score of the fitted dose curve at least 0.9, where 1 is the maximum; inconclusive = response in the unintended direction; inactive = score below 0.9.

What was measured:
[1] = Tanguay_ZF_120hpf_CFIN_legacy: (Legacy) Oregon State University Tanguay Lab 120 Hour Post-fertilization zebrafish Assay for Caudal Fin Malformation (AID 2283649)
How it was run: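 Binary presence or absence of caudal fin malformation at 120 hpf, read by brightfield microscopy, with DMSO as baseline. Larvae came from 5D wild-type embryos exposed statically from 6 hpf at 28C after pronase dechorionation.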

[2] = Tanguay_ZF_120hpf_PIG_legacy: (Legacy) Oregon State University Tanguay Lab 120 Hour Post-fertilization zebrafish Assay for Pigmentation Malformation (AID 2283650)
How it was run: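 Endpoint is incidence of abnormal pigmentation at 120 hpf in dechorionated 5D zebrafish exposed singly from 6 hpf at 28C, DMSO vehicle at 0.64%. Embryos dying by 24 or 120 hpf are excluded from scoring.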

[3] = Tanguay_ZF_120hpf_CIRC_legacy: (Legacy) Oregon State University Tanguay Lab 120 Hour Post-fertilization zebrafish Assay for Circulatory Malformation (AID 2283651)
How it was run: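 Binary circulatory malformation call at 120 hpf by brightfield imaging of zebrafish larvae; chorion removed at 4 hpf, static exposure from 6 hpf in sealed dark plates at 28C, final DMSO 0.64%; non-mortality endpoints skipped if embryo died.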

[4] = Tanguay_ZF_120hpf_SWIM_legacy: (Legacy) Oregon State University Tanguay Lab 120 Hour Post-fertilization zebrafish Assay for Swim Bladder Malformation (AID 2283654);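 note: swim bladder malformation in each larva scored yes or no under brightfield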
How it was run: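 Static waterborne exposure of single dechorionated Tropical 5D zebrafish embryos, 6–120 hpf, 28C, 0.64% DMSO final. Read-out: swim bladder malformation, present/absent, relative to DMSO negative control; trimethyltin chloride 5uM served as positive control.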

[5] = Tanguay_ZF_120hpf_TRUN_legacy: (Legacy) Oregon State University Tanguay Lab 120 Hour Post-fertilization zebrafish Assay for Truncated Body (AID 2283655)
How it was run: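 Truncated body is recorded as a binary endpoint at 120 hpf by brightfield imaging of wild-type 5D larvae. Exposure runs statically from 6 hpf at 28C with 0.64% DMSO; embryos dying earlier are not scored.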

[6] = Tanguay_ZF_120hpf_ActivityScore_legacy: (Legacy) Oregon State University Tanguay Lab 120 Hour Post-fertilization zebrafish Assay Score for Activity (AID 2283742);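 for AC50: dechorionated Tropical 5D wild-type zebrafish embryos held singly per well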
How it was run: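 In this whole-embryo screen, dechorionated zebrafish were exposed from 6 hpf until 120 hpf at 28C under a 0.64% DMSO vehicle. Developmental malformations and death were recorded by brightfield microscopy as binary endpoints.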

[7] = Tanguay_ZF_120hpf_NC_legacy: (Legacy) Oregon State University Tanguay Lab 120 Hour Post-fertilization zebrafish Assay for Notochord and Tail Malformation (AID 2283656)
How it was run: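 Binary scoring of notochord distortion by brightfield microscopy; embryos dying were not scored. Wild-type Tropical 5D embryos, chorion removed, exposed singly and statically from 6 to 120 hpf, 28C, sealed, 0.64% DMSO.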

[8] = CCTE_Simmons_CellTiterGLO_HEK293T: Viability Assessment in CCTE's Assays for Thyroperoxidase (TPO) Inhibition, Simmons Lab (AID 2283665);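 for AC50: cells exposed to compound for 24 h before readout; actives reduce ATP signal below DMSO vehicle meaning cytotoxicity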
How it was run: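 Luciferase-coupled ATP content after 24 h exposure gives viability; 8-point series from 5 nM to 87.5 uM final in 0.5% DMSO. Human HEK293T cells, 1% FBS medium, three biological replicates, dichlone positive control.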

[9] = Tanguay_ZF_120hpf_TR_legacy: (Legacy) Oregon State University Tanguay Lab 120 Hour Post-fertilization zebrafish Assay for Touch Response (AID 2283667)
How it was run: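 Readout is presence or absence of touch response in 120 hpf zebrafish larvae, assessed by brightfield observation after continuous static exposure at 28C. Final vehicle was 0.64% (vol/vol) DMSO.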

[10] = CCTE_Padilla_ZF_144hpf_TERATOSCORE: (Legacy) CCTE's 144 Hour Post-fertilization zebrafish Assay Teratoscore, Padilla Lab (AID 2283679; active = hit-call score of the fitted dose curve at least 0.9, where 1 is the maximum; inactive = score below 0.9;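 for AC50: zebrafish embryos with chorions exposed by immersion from 6-8 hpf to 5 dpf with daily renewal; teratogenicity score from eye scoring of death hatching and malformations at 144 hpf; higher score means more developmental defects relative to DMSO baseline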)
How it was run: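 Larvae scored by eye at 144 hpf for death, hatching and malformations after a day in clean Hanks'. Before that, daily-renewed exposure at 80 uM (0.4% DMSO, 26C) from roughly 6-8 hpf through 5 dpf, 4 embryos per chemical.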

[11] = read-out: kallikrein-3 (KLK3), KLK3 (gene 354); test: LTEA_HepaRG_KLK3: Life Technologies and Expression Analysis (LTEA) Assay for kallikrein-3 (KLK3) using HepaRG (AID 2283652; active = hit-call score of the fitted dose curve at least 0.9, where 1 is the maximum; inactive = score below 0.9); conditions: mRNA level, 48 h; actives raise or lower the signal
How it was run: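 KLK3 transcript levels were measured by TaqMan qRT-PCR with normalisation to three housekeeping genes. HepaRG cultures received chemicals for 48 h at up to 100 uM (half-log, 8 points, 0.5% DMSO vehicle), fitted in both directions against DMSO.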

[12] = read-out: solute carrier (SLC22A6), SLC22A6 (gene 9356); test: LTEA_HepaRG_SLC22A6: Life Technologies and Expression Analysis (LTEA) Assay for solute carrier (SLC22A6) using HepaRG (AID 2283653; active = hit-call score of the fitted dose curve at least 0.9, where 1 is the maximum; inactive = score below 0.9); conditions: mRNA level, 48 h; actives raise or lower the signal
How it was run: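 Read-out is SLC22A6 transcript level by qRT-PCR, normalised to three housekeeping genes and fitted for gain or loss relative to 0.5% DMSO vehicle. Human HepaRG cells received chemicals at up to 100 uM for 48 h.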

[13] = read-out: solute carrier (SLC10A1), SLC10A1 (gene 6554); test: LTEA_HepaRG_SLC10A1: Life Technologies and Expression Analysis (LTEA) Assay for solute carrier (SLC10A1) using HepaRG (AID 2283657; active = hit-call score of the fitted dose curve at least 0.9, where 1 is the maximum; inactive = score below 0.9); conditions: mRNA level, 48 h; actives raise or lower the signal
How it was run: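 Cryopreserved HepaRG cells are thawed, plated and cultured 48 h; medium is then switched to serum-free induction medium and chemicals added (8 points, max 100 uM, 0.5% DMSO). After 48 h, RNA is isolated and SLC10A1 quantified by qRT-PCR.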

[14] = read-out: matrix metalloproteinase-1 (MMP1), MMP1 (gene 4312); test: LTEA_HepaRG_MMP1: Life Technologies and Expression Analysis (LTEA) Assay for matrix metalloproteinase-1 (MMP1) using HepaRG (AID 2283658; active = hit-call score of the fitted dose curve at least 0.9, where 1 is the maximum; inactive = score below 0.9); conditions: mRNA level, 48 h; actives raise or lower the signal
How it was run: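 HepaRG, ~100,000 cells/well, 48 h pre-culture; serum-free induction medium; test chemical 8 conc (max 100 uM, half-log), duplicate, 48 h; 0.5% DMSO; qRT-PCR MMP1, housekeeping-normalized; gain/loss fit vs DMSO.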

[15] = read-out: Cytochrome P450 (CYP24A1_1), CYP24A1 (gene 1591); test: LTEA_HepaRG_CYP24A1_1: Life Technologies and Expression Analysis (LTEA) Assay for Cytochrome P450 (CYP24A1_1) using HepaRG (AID 2283671; active = hit-call score of the fitted dose curve at least 0.9, where 1 is the maximum; inactive = score below 0.9); conditions: mRNA level, 48 h; actives raise or lower the signal
How it was run: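 Cultures of human HepaRG were treated in duplicate for 48 h (0.5% DMSO vehicle, highest dose 100 uM). CYP24A1 mRNA by qRT-PCR, normalized to ACTB, GAPDH, POLR2A.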

[16] = STM_H9_CystineISnorm_perc: Stemina devTOX quickPredict H9 human embryonic stem cell (hESC)-based Assay for Cystine (CYSS) Metabolite Biomarker, Normalized (AID 2283713; active = hit-call score of the fitted dose curve at least 0.9, where 1 is the maximum; inactive = score below 0.9)
How it was run: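 Cystine in spent media from the last 24 h of a 72 h H9 hESC exposure (daily re-dosing), measured by UPLC-HRMS. Values normalized to isotopic internal standard, then to 0.1% DMSO; viability via CellTiter-Fluor.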

[17] = STM_H9_OrnCyssISnorm_ratio: Stemina devTOX quickPredict H9 human embryonic stem cell (hESC)-based Assay for Ornithine (ORN):Cystine (CYSS) Ratio (AID 2283714)
How it was run: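 H9 hESC, 72h, q24h re-dose; last-day media → acetonitrile deproteinization → UPLC-HRMS. ORN:CYSS ratio from isotope-normalized EIC areas, vs 0.1% DMSO; MTX references on each plate.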

[18] = CEETOX_H295R_MTT_cell_viability: Viability Assessment in the CeeTox HT-H295R MTT Assay (AID 2283718; active = hit-call score of the fitted dose curve at least 0.9, where 1 is the maximum; inactive = score below 0.9)
How it was run: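 H295R cells prestimulated 48 h with 10 uM forskolin, then exposed 48 h to test chemical (0.1% DMSO final). Viability by MTT (0.5 mg/ml, 4 h, 37 C), absorbance 570/650 nm; percent change versus DMSO, bidirectional fit.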

[19] = ArunA_CellTiter_hNP: Viability Assessment in the ArunA Biomedical's Oris Neural Crest (hNC) Cell Migration Assay (AID 2283753)
How it was run: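 Viability read with CellTiter 96 Aqueous One after 72 h chemical exposure of human hNP1 neuroprogenitors, which were plated on Matrigel in LIF/bFGF medium 16 h beforehand. Endpoint fitted in positive direction relative to DMSO.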

[20] = ArunA_CellTiter_hNC: Viability Assessment in the ArunA Biomedical's Oris Neural Crest (hNC) Cell Migration Assay (AID 2283752)
How it was run: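 After a 72 h chemical exposure, viability of hNC cells is read with CellTiter Aqueous One and fitted as signal loss relative to DMSO. Cells were seeded at 60,000/well on Matrigel and cultured 16 h at 37 C beforehand.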

Measured: AC50

CC(C)(OO)c1ccccc1
inactive: [1] | [2] | [3] | [4] | [5] | [6]

Cc1ccccc1N
inactive: [1] | [2] | [3] | [4] | [5] | [7] | [8] | [9] | [6]

CC(C)(C)CC(C)(C)c1ccc(O)cc1
active: [8] 9.53 µM | [10] 4.55 µM
inactive: [1] | [4] | [5] | [7] | [9] | [6]

O=C(O)C(F)(F)C(F)(F)C(F)(F)C(F)(F)C(F)(F)C(F)(F)C(F)(F)C(F)(F)C(F)(F)C(F)(F)F
active: [13] 47.8 µM | [10] 8.02 µM
not listed: [4] | [8] | [16] | [17] | [18] | [19] | [20]
inactive: all other assays above

CC(C)(C)c1cc(O)ccc1O
inactive: [1] | [3] | [5] | [7] | [8] | [9] | [16] | [17]
active: [8] 85.6 µM and 25.9 µM and 27.6 µM | [10] 14.4 µM | [6] 16.8 µM

CCN1CCC2(CC1)COc1cc3c(cc12)N(C(=O)c1ccc(-c2ccc(-c4nnc(C)o4)cc2C)cc1)CC3
active: [10] 54 µM | [16] 3.56 µM | [17] 7.61 µM
inactive: [2] | [3] | [4] | [5] | [7] | [9] | [10] | [6]

CCOP(=S)(OCC)SCSP(=S)(OCC)OCC
active: [8] 46.6 µM | [10] 5.5 µM
inactive: [1] | [3] | [4] | [5] | [7] | [9] | [18] | [6]

ClC1(Cl)C2(Cl)C3(Cl)C4(Cl)C(Cl)(Cl)C5(Cl)C3(Cl)C1(Cl)C5(Cl)C24Cl (stereo unspecified)
active: [13] 1.22 µM | [17] 0.346 µM
not listed: [8] | [10] | [18] | [20]
inactive: all other assays above

O=C(O)C(F)(F)C(F)(F)C(F)(F)C(F)(F)C(F)(F)C(F)(F)F
inactive: [1] | [2] | [3] | [4] | [7] | [9] | [6]

C[C@@H]1C[C@@H]([C@H](O)CC2CC(=O)NC(=O)C2)C(=O)[C@@H](C)C1
active: [10] 6 µM | [16] 0.92 µM | [17] 2.9 µM | [6] 17.9 µM
inactive: [1] | [2] | [3] | [5] | [18]

CC12CC1(C)C(=O)N(c1cc(Cl)cc(Cl)c1)C2=O (stereo unspecified)
active: [16] 50 µM | [17] 50 µM
inactive: [2] | [3] | [4] | [5] | [7] | [8] | [9] | [10] | [18] | [6]

Oc1cccc2cccnc12
active: [8] 15.8 µM and 53.8 µM | [10] 4.78 µM | [6] 39.6 µM
inactive: [1] | [2] | [3] | [12] | [7] | [13] | [14] | [9] | [15]

CC(=O)[O][Hg][c]1ccccc1
active: [10] 0.066 µM | [16] 0.287 µM | [17] 0.311 µM | [6] 0.111 µM
inactive: [1] | [2] | [3] | [4] | [5] | [7] | [9]

C=C(C)C(=O)[O][Sn]([CH2]CCC)([CH2]CCC)[CH2]CCC
inactive: [1] | [2] | [3] | [4] | [5] | [7] | [9]
active: [10] 0.0483 µM | [16] 0.266 µM | [17] 0.441 µM | [6] 1.54 µM

CCC(C)(C)c1ccc(O)c(C(C)(C)CC)c1
inactive: [1] | [2] | [3] | [4] | [5] | [9] | [6]
active: [8] 0.847 µM | [10] 4.87 µM and 4.82 µM

ClCC(Cl)CCl
inactive: [1] | [2] | [3] | [4] | [5] | [7] | [10] | [16] | [17] | [6] | [20]
